# Assay outcomes: PubChem BioAssay, several laboratories
# sPLA2-III inh = human group III sPLA2 inhibitors, primary screen, biochemical, QFRET, BODIPY PC-A2 liposome substrate; Group 3 secretory phospholipase A2 (Homo sapiens), Q9NZ20; QFRET BODIPY PC-A2 liposome hydrolysis, fluorescence; inhibition, % at 12.2 µM; actives 0.56% (n = 370,000); AID 743126, 2013;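 active = inhibition above mean plus 3 SD of compounds lying within the high and low control bounds, cut at about 19% in these data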;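 note: 0% = median of test compound wells and 100% = no enzyme DMSO wells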
# Target sequence (Q9NZ20 whole entry, looked up): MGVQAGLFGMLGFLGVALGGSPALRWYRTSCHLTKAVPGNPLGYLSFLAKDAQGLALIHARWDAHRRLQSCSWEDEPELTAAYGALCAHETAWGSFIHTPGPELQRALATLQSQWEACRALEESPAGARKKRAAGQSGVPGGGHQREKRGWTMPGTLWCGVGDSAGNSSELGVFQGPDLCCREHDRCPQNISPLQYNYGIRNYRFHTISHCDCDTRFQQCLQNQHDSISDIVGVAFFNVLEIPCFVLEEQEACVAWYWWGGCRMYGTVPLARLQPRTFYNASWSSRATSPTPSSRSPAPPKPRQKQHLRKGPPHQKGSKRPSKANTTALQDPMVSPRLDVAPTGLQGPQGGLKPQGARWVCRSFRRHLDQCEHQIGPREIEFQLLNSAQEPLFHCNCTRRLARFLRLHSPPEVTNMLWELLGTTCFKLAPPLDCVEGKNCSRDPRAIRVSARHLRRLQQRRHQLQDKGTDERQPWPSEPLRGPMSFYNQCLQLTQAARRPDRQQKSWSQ
# NadD block = inhibitors of S. aureus NadD, primary screen, biochemical, colorimetric, uHTS; inhibition, % at 20 µM; Nicotinate-nucleotide adenylyltransferase NadD (Staphylococcus aureus N315); actives 0.78% (n = 360,000); purified NadD enzyme, colorimetric absorbance read-out; in the data active = inhibition above about 26%
# Neddyl block = inhibitors of cullin neddylation, primary screen, biochemical, TR-FRET, uHTS, NAE and Ubc12; actives 0.58% (n = 360,000); inhibition, % at 25 µM; NEDD8-conjugating enzyme Ubc12 (Homo sapiens) + NEDD8-activating enzyme E1 regulatory …; in the data active = inhibition above about 36%
# ARNT TACC3 PPI = disruptors of ARNT/TACC3 protein interaction, primary screen, biochemical, AlphaScreen, single concentration; Transforming acidic coiled-coil-containing protein 3 (Homo sapiens), Q9Y6A5; AlphaScreen His-ARNT PAS-B/GST-TACC3 binding, luminescence; TACC3 fragment carries E629A point mutation; inhibition, % at 9.99 µM; actives 0.66% (n = 390,000);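 active = mean inhibition of replicates at least 50% and at least half of replicates each reaching 50%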;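 note: 0% = complete ARNT plus TACC3 wells and 100% = ARNT alone without TACC3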
# DAGLB inh = DAGLB lipase inhibitors, primary screen, biochemical, fluorescence, HTS; Diacylglycerol lipase-beta (Homo sapiens), Q8NCG7; HEK293T DAGLB membrane lysate, EnzChek fluorogenic substrate; inhibition, % at 5.17 µM; actives 0.059% (n = 340,000); in the data active = inhibition above about 34%;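 note: 0% = enzyme with vehicle and 100% = wells lacking enzyme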
# * = called active by the depositor; / = not tested or not shown. Sampled rows, rich in hits. Any-hit rate of the full collection: about 2%.
SMILES,sPLA2-III inh,NadD block,Neddyl block,ARNT TACC3 PPI,DAGLB inh
Cc1c(N=NC2=C(O)CCCC2=O)c(=O)n(-c2ccccc2)n1C,-1,-1,-14,63*,0
S=c1[nH]nc(-c2ccccn2)n1/N=C/c1cccs1,-1,6,2,59*,-3
Cc1noc(C)c1S(=O)(=O)N(C)C[C@@H]1OCCCC[C@H](C)Oc2ccc(NS(=O)(=O)c3ccccc3)cc2C(=O)N([C@@H](C)CO)C[C@H]1C,/,/,/,-1,/
O=c1cnnc(N/N=C/C2CC=CCC2)[nH]1 (configuration not stated),4,5,10,65*,1
Cc1noc(C)c1S(=O)(=O)Nc1ccc2c(c1)C(=O)N([C@@H](C)CO)C[C@@H](C)[C@H](CN(C)C(=O)CCC(F)(F)F)OCCCC[C@H](C)O2,/,/,/,-3,/
O=C(Cc1ccccc1)N/N=C/c1cc(Br)cc(Cl)c1O,9,-3,/,-18,9
COc1ccc(-c2cc(C(=O)N3CCN(c4ncccn4)CC3)c3ccccc3n2)cc1OC,-8,7,51*,-16,1
C[C@@H]1CN([C@@H](C)CO)C(=O)Cc2cc(NS(C)(=O)=O)ccc2O[C@H]1CN(C)S(=O)(=O)c1ccc(Cl)cc1,/,/,/,-6,/
Cc1[nH]n(C(N)=S)c(=O)c1N=Nc1cc(-c2ccc(Br)cc2)[nH]n1,-7,43*,-25,15,/
COc1cc(C(=O)OCC(=O)Nc2nnc(-c3ccccc3)o2)cc(OC)c1OC,5,12,13,47*,0
CCNC(=S)N(CCN(C)C)Cc1cc2cc3c(cc2[nH]c1=O)OCO3,3,-5,53*,-1,-2
CCCC#Cc1cnc2c(c1)C(=O)N([C@H](C)CO)C[C@H](C)[C@@H](CN(C)C)O2,/,/,/,-19,/
CCNc1nc(C(=O)O)nc(N2CCOCC2)n1,6,2,16,79*,1
Cn1c(O)c(/C=N/NC(=O)c2cc3ccccc3cc2O)c2ccccc21,0,31*,/,10,5
COc1ccccc1C#Cc1ccc2c(c1)[C@H]1[C@H](CCN1C(=O)c1ccncc1)[C@H](CO)N2,/,/,/,3,/
Cc1ccc(CSc2nnc(-c3cccc4ccccc34)o2)cc1,1,10,34*,-8,-4
O=C(c1cccc(Cl)c1)N1CCN(c2ccc(N3CCOCC3)nn2)CC1,5,2,57*,-8,-5
Nc1ccccc1S(=O)(=O)c1ccccc1N,-9,1,5,1,-1
O=Nc1c(O)ccc2cc(S(=O)(=O)O)ccc12,/,0,/,18*,-1
CCCNC(=O)Nc1ccc2c(c1)C(=O)N(C)C[C@@H](OC)[C@H](C)CN(Cc1ccc(-c3ccccn3)cc1)[C@H](C)CO2,/,/,/,17,/
CC(C)NC(=O)N(C)C[C@H]1OCCCC[C@@H](C)Oc2ccc(NC(=O)c3ccccc3)cc2C(=O)N([C@@H](C)CO)C[C@H]1C,/,/,/,1,/
O=C1NC(c2ccccn2)Nc2sc3c(c21)CCC3 (configuration not stated),-4,7,30,65*,1
O=C(NCC[C@@H]1CC[C@@H](NC(=O)C2CCCCC2)[C@@H](CO)O1)c1cnccn1,/,/,/,-5,/
CCCNC(=O)N(C)C[C@H]1Oc2ncc(C#Cc3ccncc3)cc2C(=O)N([C@H](C)CO)C[C@@H]1C,/,/,/,12,/
CCOc1ccc(NC(=S)NCCCn2ccnc2)cc1,14,-5,-2,/,-2
SMILES,sPLA2-III inh,NadD block,Neddyl block,ARNT TACC3 PPI,DAGLB inh
Cc1[nH]c2ccccc2c1/C=N/Nc1ccc([N+](=O)[O-])cc1S(=O)(=O)Nc1ccc(Cl)cc1,1,38*,-9,5,-1
Oc1cc(Nc2ccccc2)cc2cccnc12,9,1,-22,66*,5
COc1ccccc1/C=C1\S/C(=N/NC(=O)c2cccc(Br)c2)NC1=O,1,38*,31,1,18
c1ccc(-c2nc3ccccn3c2-c2ccccc2)cc1,9,-6,40*,-13,-4
Cc1ccccc1NC(=O)CSc1nnc(-c2ccccn2)o1,3,1,-1,/,-5
Cc1ccc2nc(/C(C#N)=C\c3cc(C)n(-c4cccc([N+](=O)[O-])c4)c3C)[nH]c2c1,-1,29*,-8,-18,2
C[C@@H]1CN([C@@H](C)CO)S(=O)(=O)c2ccc(C#Cc3ccccc3)cc2O[C@H]1CN(C)C,/,/,/,1,/
COc1ccc(OC)c(N2C(=O)c3cccnc3C2=O)c1,8,8,-17,47*,-2
NC(=N\N=Cc1ccccc1)/C(N)=N/N=Cc1ccccc1,14,-1,0,/,/
CCNc1nc(NCC)nc(C(=O)Nc2ccccc2)n1,-4,3,-10,96*,4
COc1ccc(-n2ncc3c(NCCN4CCOCC4)ncnc32)cc1,/,6,29,-15,3
O=C(O)CCCCCN1C(=O)/C(=C\c2cn(-c3ccccc3)nc2-c2cccs2)SC1=S,5,32*,-16,4,4
CCC(CC)NC(=O)COc1ccc(OC)cc1C=O,-1,-3,42*,-1,-1
O=C(C1CC1)N1C[C@@H]2[C@H](c3ccccc31)[C@H](CO)N2C(=O)c1cccc(F)c1,/,/,/,-5,/
CN(C)CC(=O)Nc1ccc2c(c1)[C@@H]1C[C@@H](CC(=O)NCc3ccc(Cl)cc3)O[C@H](CO)[C@@H]1O2,/,/,/,-5,/
OC1c2cc(Br)ccc2N=C2CCCN21 (configuration not stated),7,5,-7,-8,1
CCC(=O)N1C[C@@H](C)[C@@H](OC)CN(C)C(=O)c2cc(NC(=O)C3CC3)ccc2OC[C@H]1C,/,/,/,-10,/
COCC1CCN(C(=O)c2cc(COc3cccc4cnccc34)on2)CC1,0,2,55*,-1,1
O=C(C[C@H]1C=C[C@H](NC(=O)CC2CC2)[C@@H](CO)O1)NCC(F)(F)F,/,/,/,0,/
Cc1cc([N+](=O)[O-])nn1CC(=O)N/N=C/c1ccc(O)cc1O,-16,-1,-13,71*,0
C[C@@H]1CN([C@H](C)CO)S(=O)(=O)c2ccc(C#Cc3ccncc3)cc2O[C@H]1CN(C)C(=O)C1CCOCC1,/,/,/,2,/
COC(=O)c1ccc(C2Nc3cccc4cccc(c34)N2)cc1,-3,40*,-36,4,3
COc1cc(C2Nc3cccc4cccc(c34)N2)cc(OC)c1O,12,32*,-10,7,7
Cc1ccc(-c2c(C#N)c(N)nc3c2CCCCC3)o1,-8,-4,41*,-6,-5
